Among all 94,000 compounds or so, about 410 (0.44%) were called active. The entries come from a sample that favours actives as a whole. Values without a mark were called inactive.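 How the source made its calls: active means inhibition above about 30% together with a positive call from visual inspection of the well image (limit read from the data); inconclusive means inhibition above a set limit but visual check negative; inactive means inhibition not above a set limit, visual check negative.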

The nature of this assay: inhibitors of IL-1B driven NFkB p65 nuclear import, primary screen, imaging, HUVEC, IL-1B stimulus, high-content imaging (AID 796).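 Further: nuclear over cytoplasmic p65 intensity ratio measured by imaging; 0% = IL-1B stimulated DMSO wells and 100% = unstimulated DMSO wells.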 The conditions noted are these: HUVEC IL-1B NFkB p65 nuclear translocation imaging; at 2 µM; hits give high values.
By inhibition is commonly meant the drop in the measured response relative to a control, in per cent. `O=C(NCCc1ccccc1)c1ccc(NC2=NC3CS(=O)(=O)CC3S2)cc1` (centres undefined): the inhibition is 0.8%.
For `CONC(=O)c1cc(OCC(F)(F)F)ccc1OCC(F)(F)F`, the inhibition was 4.4%.
On to `CCOC(=O)c1c(NC(=O)CSc2nnc(C)c(=O)[nH]2)sc2c1CCC2`, for which the inhibition is 7.7%.
Take `COc1cc(/C=N/Nc2nn3cnnc3c3ccccc23)cc(OC)c1OC`: the inhibition is -1.1%.
In the case of `Nc1ccccc1SCc1cc([N+](=O)[O-])cc2c1OCOC2`, the inhibition is -1.6%.
Regarding `CC1=NN(Cc2ccccc2)C(=O)/C1=C/c1ccc(N(C)C)cc1`, the inhibition was -0.4%.
Regarding `CC1CCCCC1NC(=O)C1CCCN1S(=O)(=O)c1cccc2nsnc12` (centres undefined), the inhibition is -27%.
With `O=S(=O)(/N=C(/Nc1ccccn1)c1ccccc1)c1ccc(Cl)cc1`, the inhibition was -20.6%.
With `N#C/C(=C/c1ccc(Cl)cc1)NC(=O)c1ccccc1` the figure was 0.7%; with `CC(C)n1c(-c2cccs2)nc2ccccc21`, -4.4%.
Take `COc1ccc(C2=NOC3(CC(=O)N(c4ccc(Cl)cc4)C3=O)C2)c(OC)c1` (centres undefined): the inhibition was 0.4%.
The value for `O=C1NC(c2cc3c(cc2Cl)OCO3)Oc2ccccc21` (centres undefined) was -2.5%; that for `Cn1c(CO)cnc1SCc1ccccc1` was -4.6%; that for `COC(=O)c1c(CCl)noc1C(=O)NC(C)C` was -0.8%.
With `O=C(Nc1ccc(-n2ccnc2P(=O)(O)c2ccccc2)cc1)c1ccccc1Br` the figure was -9.1%; with `O=C(CSc1nnc(-c2c[nH]c3ccccc23)o1)c1ccccc1`, 11.5%; with `O=C(Nc1ncc2c(n1)-c1ccccc1OC2)c1ccc(Cl)cc1`, 3.3%.
Regarding `Cc1cccc(NC(=O)c2cc(N3C(=O)CCC3=O)ccc2Cl)n1`, the inhibition is 32.1% (active).
Take `COC(=O)Nc1sc2nc(C)cc(C)c2c1-n1cccc1`: the inhibition was 8.1%.
Regarding `CC(C)(CNCC(O)c1ccccc1)N1CCOCC1` (centres undefined), the inhibition was -8.1%.
As for `O=C(CSc1nnnn1C1CCCC1)Nc1ccc2c(c1)OCCO2`, the inhibition was -42.7%.
Take `CC1C/C(=N/NC(=O)c2cccs2)CC(C)(C)C1` (centres undefined): the inhibition is 25.5%.
With `S=c1[nH]nc(-c2ccco2)n1/N=C/c1ccc(Br)s1` the figure was -1.5%; with `CN(C(=O)CSc1nc(C2CC2)nc2ccccc12)c1nc(-c2ccccc2)cs1`, 6.8%.
As to `CCCOc1ccccc1C1CC(=O)Nc2cc3c(cc21)OCO3` (centres undefined), the inhibition was -2.7%.
Consider `COC(=O)C1(O)CC(C(C)C)=NN1C(=O)c1ccc(Cl)cc1` (centres undefined), for which the inhibition was -3.2%.
In the case of `CCN(CC)CCNc1ccc(Cl)cc1[N+](=O)[O-]`, the inhibition is -11.6%.
Take `COc1ccc(CNCCCO)cc1OC`: the inhibition is 2.4%.
As for `CN(CC(=O)Nc1cccc2c1CCCC2)S(=O)(=O)c1ccc(Cl)cc1`, the inhibition was 8.4%.
In the case of `Cc1cccc(COc2ccccc2/C=N/Nc2ccc([N+](=O)[O-])cc2)c1`, the inhibition was -18.1%.
The value for `Cc1ccc(C(=O)/C=C/c2c(C)nn(-c3ccccc3)c2Cl)cc1` was 15.3%; that for `O=C(CSCc1c(F)cccc1Cl)NCC1CCCO1` (centres undefined) was -1.4%; that for `CNC(=S)NNC(=O)c1sccc1OCc1ccccc1` was -4%.
In the case of `O=C(NC1CCN(C(=S)NCc2ccco2)CC1)c1ccc(F)cc1`, the inhibition is -2.5%.
In the case of `Cc1cc(C)c2nc(NC(=O)c3ccc4c(c3)OCO4)sc2c1`, the inhibition is 9%.
Consider `Cc1ccc(N(CC(=O)Nc2cc(C)cc(C)c2)S(=O)(=O)c2cccc3nonc23)cc1`, for which the inhibition is 0.6%.
In the case of `Cc1[nH]nc(-c2ccc(OCc3cnn(-c4ccccc4)c3)cc2O)c1Oc1ccc(Cl)cc1`, the inhibition was -4.6%.
Turning to `O=C(NCc1ccccc1Cl)c1csc2c1CCCCC2`, the inhibition was 6.8%.
Take `Cc1c(C(=O)CN2CCOCC2)[nH]c2ccccc12`: the inhibition is -7.9%.
As to `CCCc1ccc(-c2c(C)sc(NC(=O)c3ccnn3C)c2C#N)cc1`, the inhibition is 3.3%.
Turning to `Cc1ccc(SCC(=O)Nc2ncc(C)s2)cc1`, the inhibition was -75.7%.
`Nc1nc(Br)c2ccccc2c1-c1ccc(F)cc1`: the inhibition is -12.8%.
The value for `O=C(CNC(=O)c1cc2c(s1)CCC2)Nc1ccccc1Br` was -43.6%; that for `CCOC(=O)/C(C#N)=C\c1c(C)cc(C)c(COC(C)=O)c1C` was 8.2%; that for `Cc1cc(C)n(C(=O)CCNC(=O)c2ccccc2Cl)n1` was 0.3%.
With `CCc1nc(C)ccc1OCC(=O)N(CC)CC` the figure was 5.7%.
The value for `CC(C)C(=O)NC(=S)Nc1ccccc1F` was 1.1%; that for `CCN(CC)C(=O)CSc1nc2ccccc2o1` was -3.4%; that for `Cc1ccccc1NC(=O)C(C)c1ccc(-c2ccccc2)c(F)c1` (centres undefined) was -13%.
On to `COc1ccc(NC(=O)/C(Cl)=C(/Cl)S(=O)Cc2ccc(C)cc2)cn1` (centres undefined), for which the inhibition was 81.8% (active).
As for `CCn1c2ccccc2c2cc(NC(=O)C/C(C)=N/NC(=O)c3ccccc3N)ccc21`, the inhibition is -8.3%.
With `O=C(Nc1ccccc1-c1nnn(CC(=O)N2CCCc3ccccc32)n1)c1cccc(Cl)c1`, the inhibition is 9.4%.
With `COc1ccc(Cc2nnc(SCC(=O)c3cccc([N+](=O)[O-])c3)n2C)cc1` the figure was -8.8%; with `CCOC(=O)c1c(N=CN(C)C)c(C#N)c2n1CCCC2`, 10.8%; with `COc1cc(C(=S)N2CCOCC2)cc(OC)c1OC(=O)c1cc([N+](=O)[O-])cc([N+](=O)[O-])c1`, 2.4%.
For `COC(=O)c1c(-c2cccs2)csc1NC(=O)CSc1ncnc2sc(C)c(C)c12`, the inhibition was -10.3%.
`Cc1ccc(-c2csc(N(Cc3ccco3)C(=O)c3cccs3)n2)cc1`: the inhibition is 0.8%.
Consider `O=C1c2ccccc2C(=O)N1CCC(c1ccccc1)c1ccco1` (centres undefined), for which the inhibition is -2.1%.
Turning to `COC(=O)Nc1c(C)n(C)n(-c2ccccc2)c1=O`, the inhibition is -18.8%.
For `Cc1ccc(/C=N/NC(=O)C(NC(=O)c2ccccc2)c2n[nH]c(=O)c3ccccc23)cc1` (centres undefined), the inhibition was -3.6%.
Consider `COc1ccccc1NC(=O)c1ccc(C)s1`, for which the inhibition was -3.2%.
For `CCCOC(=O)Nc1sc2c(c1C(=O)OCC)CCC2`, the inhibition was 4.6%.
On to `CCOC(=O)c1c(NC(C)=O)sc2c(O)c(Br)ccc12`, for which the inhibition is -8%.
With `CSc1ccccc1-c1nnc(-c2ccc(Cl)cc2)o1` the figure was -15.4%; with `CCC1(C)Cc2c(sc3[nH]c(=S)n(Cc4ccccc4)c(=O)c23)CO1` (centres undefined), -4.8%.
With `COc1ccc(CC(=O)Nc2ccc(-c3nnc(-c4ccc(C)cc4)o3)cc2)cc1`, the inhibition is -3.1%.
As for `CC(=O)c1cn(CCCCCCCCCCn2cc(C(C)=O)c(=O)[nH]c2=O)c(=O)[nH]c1=O`, the inhibition is -1.7%.
With `CSc1nc(N(C)NC(=O)c2cccc(C)c2)c2ccccc2n1`, the inhibition was 34.2% (active).
With `Cn1c(CC(=O)Nc2ccccc2)nnc1SCC(=O)c1ccccc1`, the inhibition is 92% (active).
`O=C(Oc1ccc([N+](=O)[O-])cc1)c1ccc2ccccc2n1`: the inhibition was 1.7%.
For the compound `CC(C)NC(=O)C(=O)N/N=C/c1ccco1`, the inhibition was -6.9%.
On to `Cn1c(C(=O)OC(C(=O)NC2CCCCC2)c2ccccn2)cc2sccc21` (centres undefined), for which the inhibition is -1.9%.
Regarding `COc1cc(C(=O)N2CCN(C/C=C/c3ccccc3)CC2)cc(OC)c1C`, the inhibition was -3.7%.
Consider `Cc1cccc(-n2nc3c(c2NC(=O)c2ccc(Br)o2)CSC3)c1C`, for which the inhibition is 0%.
With `N/C(=N\OC(=O)c1cc(-c2ccccc2)nc2ccccc12)c1ccncc1`, the inhibition is 8%.
With `CCOC(=O)C1Sc2[nH]c(=O)sc2C(c2ccc(Cl)cc2)C1C(=O)OCC` (centres undefined) the figure was -11%; with `Cc1cc(C)c([N+](=O)[O-])cc1-c1ccc(/C=N/NC(=O)c2nonc2N)o1`, -17.6%; with `COc1ccccc1C1C2=C(COC2=O)Nc2cc3c(cc21)OCO3` (centres undefined), 39.9% (active).
For the compound `CCOc1ccccc1NC(=O)C1CCCN(C(=O)Nc2ccccc2)C1` (centres undefined), the inhibition was 40.5% (active).
Regarding `CCN1CCN(C(=O)C2(NC(=O)Nc3cccc(F)c3)CCCCC2)CC1`, the inhibition was 9.4%.
Consider `Cc1ccc(C(=O)c2c(NC(=O)c3ccncc3)sc3c2CCCC3)cc1`, for which the inhibition is 2.2%.
For `Cc1nc(N2CCOCC2)nc2c1CCCC2`, the inhibition was 1.7%.
With `Cc1[nH]c(=O)c(C(=O)/C=C/c2ccccc2)c2c1CCCC2`, the inhibition is -9.9%.
With `Cc1nc2c(-c3ccc(F)cc3)c(C)nn2c(C)c1CCC(=O)NCc1ccco1` the figure was 8.1%; with `Cc1cc(=O)[nH]c(SCc2cccc(F)c2)n1`, -8.1%.
Turning to `C=CCOc1ccc(Cl)cc1CNCCCN1CCOCC1`, the inhibition was 5.6%.
On to `CCC(C)NC(=O)C1CCCN(C(=O)NC2CCCCC2)C1` (centres undefined), for which the inhibition is -6.5%.
With `CCOC(=O)COc1cc(OCC(=O)OCC)c2c(=O)cc(-c3ccccc3)oc2c1` the figure was 5.4%.
Regarding `CCOCc1nnc(NC(=O)CSc2ccc(C)cc2)s1`, the inhibition is 3.5%.
Take `Cc1ccc(-n2nc(N)c3c(=O)oc(N(C)C)nc32)cc1`: the inhibition was -5.7%.
The value for `COc1ccccc1NC(=S)NC(=O)C(C)C` was 13.7%; that for `O=C(Cn1cncn1)N/N=C/c1c2ccccc2cc2ccccc12` was 10.3%.
Consider `CC(C)c1ccc(N2CCN(C(=O)c3ccccc3NC(=O)/C=C(\C(=O)O)c3ccccc3)CC2)cc1`, for which the inhibition is -24.1%.
For `CC(C)(C)c1ccc(C(=O)CSc2ncn[nH]2)cc1`, the inhibition was -29.2%.
On to `CCCCNc1ccc(C(=O)Nc2cccc(C)n2)cc1[N+](=O)[O-]`, for which the inhibition is -3.1%.
As to `O=C(CSc1nc2ncccc2[nH]1)Nc1ccc2c(c1)OCCO2`, the inhibition is 97% (active).
As to `C=CCN1C(=O)C(Cc2cccc(Cl)c2)S/C1=N/N=C/c1ccco1` (centres undefined), the inhibition was 6.5%.
For the compound `COc1ccc(/C=N\NC(=O)c2sc(N)nc2C)cc1OC`, the inhibition was 1.2%.
In the case of `c1ccc(COc2ccccc2CNCc2cccnc2)cc1`, the inhibition is -12.3%.

The values are drawn from PubChem BioAssay AID796 (Columbia University Molecular Screening Center, 2007).
